According to PubChem BioAssay (NCATS):
Several values for one entry are separate records, joined by “and”; a condition that tells them apart may be missing. Equal entries are not always repeated. Results filed as inconclusive are left out. Activity calls are given as the source filed them. Unless noted, calls follow the shape of the dose curve; as a rule, active = well fitted inhibition curve with a large enough effect; inconclusive = small, poorly fitted or top-dose-only effect; inactive = flat fitted curve, though single readings scatter.

What was measured:
CP256 = test: qHTS profiling for inhibitors of Plasmodium falciparum proliferation (AID 504749);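 also: 0% = DMSO vehicle and full inhibition = artemisinin control; nearly all actives have a fitted effect of over 60% in size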; settings: P. falciparum in erythrocytes, SYBR Green DNA, 72 h; series mostly up to 28.7 µM
Method in brief: (§1)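 Quantitative HTS: compounds pinned into medium, infected erythrocytes added (0.3% parasitemia, 2.5% hematocrit), 72 h culture at 37 C under 5% CO2. Saponin/Triton lysis with SYBR Green I, overnight RT, then fluorescence read.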

CP260 = test: as above; settings: P. falciparum in erythrocytes, SYBR Green DNA, 72 h; series mostly up to 28.7 µM
Method in brief: as §1

CP262 = test: as above; settings: P. falciparum in erythrocytes, SYBR Green DNA, 72 h; series mostly up to 28.7 µM
Method in brief: as §1

CP265 = test: as above; settings: P. falciparum in erythrocytes, SYBR Green DNA, 72 h; series mostly up to 28.7 µM
Method in brief: as §1

CP266 = test: as above; settings: P. falciparum in erythrocytes, SYBR Green DNA, 72 h; series mostly up to 28.7 µM
Method in brief: as §1

CP268 = test: as above; settings: P. falciparum in erythrocytes, SYBR Green DNA, 72 h; series mostly up to 28.7 µM
Method in brief: as §1

CP269 = test: as above; settings: P. falciparum in erythrocytes, SYBR Green DNA, 72 h; series mostly up to 28.7 µM
Method in brief: as §1

CP286 = test: as above; settings: P. falciparum in erythrocytes, SYBR Green DNA, 72 h; series mostly up to 28.7 µM
Method in brief: as §1

CP291 = test: as above; settings: P. falciparum in erythrocytes, SYBR Green DNA, 72 h; series mostly up to 28.7 µM
Method in brief: as §1

CP297 = test: as above; settings: P. falciparum in erythrocytes, SYBR Green DNA, 72 h; series mostly up to 28.7 µM
Method in brief: as §1

CP305 = test: as above; settings: P. falciparum in erythrocytes, SYBR Green DNA, 72 h; series mostly up to 28.7 µM
Method in brief: as §1

CP315 = test: as above; settings: P. falciparum in erythrocytes, SYBR Green DNA, 72 h; series mostly up to 28.7 µM
Method in brief: as §1

CP325 = test: as above; settings: P. falciparum in erythrocytes, SYBR Green DNA, 72 h; series mostly up to 28.7 µM
Method in brief: as §1

CP329 = test: as above; settings: P. falciparum in erythrocytes, SYBR Green DNA, 72 h; series mostly up to 28.7 µM
Method in brief: as §1

CP335 = test: as above; settings: P. falciparum in erythrocytes, SYBR Green DNA, 72 h; series mostly up to 28.7 µM
Method in brief: as §1

DFO2036 = test: as above; settings: P. falciparum in erythrocytes, SYBR Green DNA, 72 h; series mostly up to 28.7 µM
Method in brief: as §1

DIV14 = test: as above; settings: P. falciparum in erythrocytes, SYBR Green DNA, 72 h; series mostly up to 28.7 µM
Method in brief: as §1

DIV17 = test: as above; settings: P. falciparum in erythrocytes, SYBR Green DNA, 72 h; series mostly up to 28.7 µM
Method in brief: as §1

DIV30 = test: as above; settings: P. falciparum in erythrocytes, SYBR Green DNA, 72 h; series mostly up to 28.7 µM
Method in brief: as §1

Dd2 = test: as above; settings: P. falciparum in erythrocytes, SYBR Green DNA, 72 h; series mostly up to 28.7 µM
Method in brief: as §1

ECU = test: as above; settings: P. falciparum in erythrocytes, SYBR Green DNA, 72 h; series mostly up to 28.7 µM
Method in brief: as §1

FAB9 = test: as above; settings: P. falciparum in erythrocytes, SYBR Green DNA, 72 h; series mostly up to 28.7 µM
Method in brief: as §1

GB4 = test: as above; settings: P. falciparum in erythrocytes, SYBR Green DNA, 72 h; series mostly up to 28.7 µM
Method in brief: as §1

HB3 = test: as above; settings: P. falciparum in erythrocytes, SYBR Green DNA, 72 h; series mostly up to 28.7 µM
Method in brief: as §1

ICS = test: as above; settings: P. falciparum in erythrocytes, SYBR Green DNA, 72 h; series mostly up to 28.7 µM
Method in brief: as §1

JCK = test: as above; settings: P. falciparum in erythrocytes, SYBR Green DNA, 72 h; series mostly up to 28.7 µM
Method in brief: as §1

N140 = test: as above; settings: P. falciparum in erythrocytes, SYBR Green DNA, 72 h; series mostly up to 28.7 µM
Method in brief: as §1

P93_24 = test: as above; settings: P. falciparum in erythrocytes, SYBR Green DNA, 72 h; series mostly up to 28.7 µM
Method in brief: as §1

P94_40 = test: as above; settings: P. falciparum in erythrocytes, SYBR Green DNA, 72 h; series mostly up to 28.7 µM
Method in brief: as §1

PAD = test: as above; settings: P. falciparum in erythrocytes, SYBR Green DNA, 72 h; series mostly up to 28.7 µM
Method in brief: as §1

PC15 = test: as above; settings: P. falciparum in erythrocytes, SYBR Green DNA, 72 h; series mostly up to 28.7 µM
Method in brief: as §1

PC26 = test: as above; settings: P. falciparum in erythrocytes, SYBR Green DNA, 72 h; series mostly up to 28.7 µM
Method in brief: as §1

PC49 = test: as above; settings: P. falciparum in erythrocytes, SYBR Green DNA, 72 h; series mostly up to 28.7 µM
Method in brief: as §1

SC27B = test: as above; settings: P. falciparum in erythrocytes, SYBR Green DNA, 72 h; series mostly up to 28.7 µM
Method in brief: as §1

TAB109 = test: as above; settings: P. falciparum in erythrocytes, SYBR Green DNA, 72 h; series mostly up to 28.7 µM
Method in brief: as §1

TAB113 = test: as above; settings: P. falciparum in erythrocytes, SYBR Green DNA, 72 h; series mostly up to 28.7 µM
Method in brief: as §1

TAB165 = test: as above; settings: P. falciparum in erythrocytes, SYBR Green DNA, 72 h; series mostly up to 28.7 µM
Method in brief: as §1

[1] = target: Nuclear receptor subfamily 1 group I member 2 (Rattus norvegicus) (UniProt Q9R1A7); test: qHTS assay for small molecule activators of the rat pregnane X receptor (rPXR) signaling pathway (AID 651751; call rule not given here; also: 0% is about no effect); settings: rPXR reporter cells, luciferase (One-Glo), 24 h
Chain of Nuclear receptor subfamily 1 group I member 2 (Rattus norvegicus) (Q9R1A7 whole entry, looked up): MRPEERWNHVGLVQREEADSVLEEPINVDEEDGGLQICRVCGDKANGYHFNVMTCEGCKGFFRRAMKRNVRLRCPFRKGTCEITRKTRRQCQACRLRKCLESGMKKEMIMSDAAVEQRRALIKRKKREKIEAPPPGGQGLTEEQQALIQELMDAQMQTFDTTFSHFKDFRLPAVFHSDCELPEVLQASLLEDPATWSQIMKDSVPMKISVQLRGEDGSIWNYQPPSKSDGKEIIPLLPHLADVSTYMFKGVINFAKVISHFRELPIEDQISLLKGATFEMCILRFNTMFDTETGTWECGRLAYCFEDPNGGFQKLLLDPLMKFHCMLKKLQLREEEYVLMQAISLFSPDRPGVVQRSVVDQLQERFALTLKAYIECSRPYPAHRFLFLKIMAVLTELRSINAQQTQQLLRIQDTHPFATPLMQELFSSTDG

[2] = qHTS assay for small molecule activators of the human pregnane X receptor (PXR) signaling pathway (AID 720659; call rule not given here; also: 0% is about no effect)

CN1[C@H]2CC(OC(=O)[C@H](CO)c3ccccc3)C[C@H]1[C@H]1O[C@H]12 (some centres undefined)
inactive: Potency (CP256) | Potency (CP260) | Potency (CP262) | Potency (CP265) | Potency (CP266) | Potency (CP268) | Potency (CP269) | Potency (CP286) | Potency (CP291) | Potency (CP297) | Potency (CP305) | Potency (CP315) | Potency (CP325) | Potency (CP329) | Potency (CP335) | Potency (DFO2036) | Potency (DIV14) | Potency (DIV17) | Potency (DIV30) | Potency (Dd2) | Potency (ECU) | Potency (FAB9) | Potency (GB4) | Potency (HB3) | Potency (ICS) | Potency (JCK) | Potency (N140) | Potency (P93_24) | Potency (P94_40) | Potency (PAD) | Potency (PC15) | Potency (PC26) | Potency (PC49) | Potency (SC27B) | Potency (TAB109) | Potency (TAB113) | Potency (TAB165) | max response [1] -5.42% and 5.83% | outcome [2]
